Data: PubChem BioAssay (EPA / NIEHS)
Records with an inconclusive call do not appear. The source made the active and inactive calls. Rule for the calls, unless noted: active = hit-call score of the fitted dose curve at least 0.9, where 1 is the maximum; inconclusive = response in the unintended direction; inactive = score below 0.9.

How the values were obtained:
[1] = read-out: Intercellular Adhesion Molecule 1 (ICAM1), ICAM1 (gene 3383); test: BSK_3C_ICAM1: BioMAP Diversity Plus: 3C Assay for Intercellular Adhesion Molecule 1 (ICAM1) Biomarker Activity (AID 2283003; active = hit-call score of the fitted dose curve at least 0.9, where 1 is the maximum; inactive = score below 0.9); conditions: primary human endothelial cells (HUVEC); actives raise or lower the signal
Summary of the method: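 Primary human umbilical vein endothelial cells in the BioMAP 3C system were exposed to chemicals for 24 h, then ICAM-1 was quantified by ELISA. Activity was fitted bidirectionally against the DMSO negative control baseline.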

[2] = BSK_3C_Proliferation: Cell Proliferation Assessment in the BioMAP Diversity Plus: 3C Assay (AID 2283006; active = hit-call score of the fitted dose curve at least 0.9, where 1 is the maximum; inactive = score below 0.9;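 for AC50: potency may reflect either rise or fall in cell number versus DMSO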); conditions: primary human endothelial cells (HUVEC)
Summary of the method: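 Human umbilical vein endothelial cells were grown sub-confluent and exposed to chemical for 48 h, then fixed with 10% TCA and stained with 0.1% sulforhodamine B; absorbance at 560 nm gave relative cell number, fitted bidirectionally against DMSO baseline.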

[3] = molecular target: Peroxisome proliferator-activated receptor gamma (Homo sapiens) (UniProt P37231); test: ATG_PPARg_TRANS: Attagene TRANS-FACTORIAL HepG2 Assay for human Peroxisome Proliferator-activated Receptor-gamma (PPARg) (AID 2283007)
Summary of the method: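 Gain-of-signal endpoint relative to DMSO, derived from reporter mRNA levels quantified by RT-PCR and capillary electrophoresis. Cells were HepG2 transiently expressing a chimeric NR-Gal4 construct with GAL4-UAS reporters, exposed to chemicals for 24 h.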

[4] = molecular target: Nuclear receptor subfamily 1 group I member 2 (Homo sapiens) (UniProt O75469); test: ATG_PXR_TRANS: Attagene TRANS-FACTORIAL HepG2 Assay for human Pregnane X Receptor (PXR) (AID 2283008)
Summary of the method: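 Read-out is fluorescence of labelled reporter cDNA fragments separated by capillary electrophoresis after RT-PCR and HpaI digestion. Source: HepG2 cells carrying PXR-GAL4/UAS reporter constructs, treated 24 h; activity fitted upward relative to DMSO.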

[5] = molecular target: human RAR-related Orphan Receptor beta (RORb), RORB (gene 6096) (UniProt Q92753); test: ATG_RORb_TRANS: Attagene TRANS-FACTORIAL HepG2 Assay for human RAR-related Orphan Receptor beta (RORb) (AID 2283010)
Summary of the method: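 HepG2 cells were transiently transfected with multiplexed GAL4-UAS reporter units expressing chimeric nuclear receptor–GAL4 proteins, then dosed for 24 h. Reporter mRNA was quantified by RT-PCR with fluorescent labelling and capillary electrophoresis; gain of signal was fitted relative to DMSO.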

[6] = molecular target: human Peroxisome Proliferator-activated Receptor delta (PPARd), PPARD (gene 5467) (UniProt Q03181); test: ATG_PPARd_TRANS: Attagene TRANS-FACTORIAL HepG2 Assay for human Peroxisome Proliferator-activated Receptor delta (PPARd) (AID 2283002)
Summary of the method: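 Read-out: reporter mRNA induction, quantified by fluorescent RT-PCR products resolved by capillary electrophoresis. Human HepG2 liver cells carried transiently transfected Gal4-UAS reporter constructs with chimeric NR-Gal4 fusions. Cells were dosed for 24 h; DMSO served as baseline.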

[7] = molecular target: human RAR-related Orphan Receptor gamma (RORg), RORC (gene 6097) (UniProt P51449); test: ATG_RORg_TRANS: Attagene TRANS-FACTORIAL HepG2 Assay for human RAR-related Orphan Receptor gamma (RORg) (AID 2283011);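 for AC50: potency for induction of reporter transcripts above DMSO so activators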
Summary of the method: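 HepG2 cells transiently transfected with GAL4-UAS reporter units and chimeric RORg-Gal4 construct; after 24 h chemical exposure, reporter mRNA measured by RT-PCR with fluorescent capillary electrophoresis, gain of signal fitted against DMSO.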

[8] = molecular target: human Retinoic Acid Receptor gamma (RARg), RARG (gene 5916) (UniProt P13631); test: ATG_RARg_TRANS: Attagene TRANS-FACTORIAL HepG2 Assay for human Retinoic Acid Receptor gamma (RARg) (AID 2283009)
Summary of the method: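 HepG2 cells transiently transfected with multiplexed reporter units expressing chimeric RARg-GAL4 and GAL4-UAS-driven reporters; 24 h compound exposure. Reporter mRNA quantified by RT-PCR with fluorescent labelling and capillary electrophoresis; gain-of-signal fitted relative to DMSO baseline.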

[9] = molecular target: Retinoic acid receptor alpha (Homo sapiens) (UniProt P10276); test: ATG_RARa_TRANS: Attagene TRANS-FACTORIAL HepG2 Assay for human Retinoic Acid Receptor alpha (RARa) (AID 2283005)
Summary of the method: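 HepG2 transiently transfected with multiplex GAL4-UAS reporter units including a human RARa–GAL4 chimera; 24 h compound exposure. Reporter mRNA quantified by RT-PCR, 6-FAM labeling and capillary electrophoresis; gain of signal versus DMSO.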

Chain of human RAR-related Orphan Receptor beta (RORb), RORB (gene 6096) (Q92753 whole entry, looked up, the tested form may be a part): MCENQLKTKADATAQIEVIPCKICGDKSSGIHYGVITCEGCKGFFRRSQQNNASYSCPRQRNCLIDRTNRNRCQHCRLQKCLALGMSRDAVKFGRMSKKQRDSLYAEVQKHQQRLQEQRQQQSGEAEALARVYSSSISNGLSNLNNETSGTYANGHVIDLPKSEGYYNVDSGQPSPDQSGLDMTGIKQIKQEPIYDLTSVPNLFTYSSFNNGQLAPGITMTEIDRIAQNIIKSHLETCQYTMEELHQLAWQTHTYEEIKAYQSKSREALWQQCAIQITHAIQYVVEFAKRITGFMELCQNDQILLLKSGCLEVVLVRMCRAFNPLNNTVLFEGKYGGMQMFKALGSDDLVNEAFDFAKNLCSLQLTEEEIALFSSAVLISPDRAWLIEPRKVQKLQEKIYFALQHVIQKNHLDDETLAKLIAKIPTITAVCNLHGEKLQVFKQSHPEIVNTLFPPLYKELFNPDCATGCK
Chain of human Peroxisome Proliferator-activated Receptor delta (PPARd), PPARD (gene 5467) (Q03181 whole entry, looked up, the tested form may be a part): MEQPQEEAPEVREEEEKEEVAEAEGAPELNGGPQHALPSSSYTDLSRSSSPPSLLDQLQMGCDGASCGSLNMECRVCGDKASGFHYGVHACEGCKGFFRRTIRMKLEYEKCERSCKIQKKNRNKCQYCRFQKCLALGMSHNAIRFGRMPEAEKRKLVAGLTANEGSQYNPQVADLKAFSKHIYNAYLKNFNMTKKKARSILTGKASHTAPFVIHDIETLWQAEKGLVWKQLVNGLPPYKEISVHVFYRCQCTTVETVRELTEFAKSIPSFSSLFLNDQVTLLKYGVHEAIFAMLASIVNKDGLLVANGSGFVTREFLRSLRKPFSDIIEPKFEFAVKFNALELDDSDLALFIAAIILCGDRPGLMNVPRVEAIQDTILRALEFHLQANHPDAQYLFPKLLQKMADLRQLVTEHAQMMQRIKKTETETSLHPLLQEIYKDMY
Chain of human Retinoic Acid Receptor gamma (RARg), RARG (gene 5916) (P13631 whole entry, looked up, the tested form may be a part): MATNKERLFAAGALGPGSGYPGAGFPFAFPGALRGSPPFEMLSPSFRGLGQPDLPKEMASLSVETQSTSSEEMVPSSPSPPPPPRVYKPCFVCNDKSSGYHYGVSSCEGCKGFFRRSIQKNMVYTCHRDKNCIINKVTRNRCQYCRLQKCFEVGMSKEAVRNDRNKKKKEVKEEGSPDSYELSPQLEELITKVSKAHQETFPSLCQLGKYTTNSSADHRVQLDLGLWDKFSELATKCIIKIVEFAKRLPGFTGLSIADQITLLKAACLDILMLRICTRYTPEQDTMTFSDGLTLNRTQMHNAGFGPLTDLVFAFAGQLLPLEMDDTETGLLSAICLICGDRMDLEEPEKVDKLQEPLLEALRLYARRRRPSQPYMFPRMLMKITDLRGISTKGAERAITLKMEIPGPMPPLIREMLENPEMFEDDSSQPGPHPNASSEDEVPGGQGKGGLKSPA
Chain of Peroxisome proliferator-activated receptor gamma (Homo sapiens) (P37231 whole entry, looked up, the tested form may be a part): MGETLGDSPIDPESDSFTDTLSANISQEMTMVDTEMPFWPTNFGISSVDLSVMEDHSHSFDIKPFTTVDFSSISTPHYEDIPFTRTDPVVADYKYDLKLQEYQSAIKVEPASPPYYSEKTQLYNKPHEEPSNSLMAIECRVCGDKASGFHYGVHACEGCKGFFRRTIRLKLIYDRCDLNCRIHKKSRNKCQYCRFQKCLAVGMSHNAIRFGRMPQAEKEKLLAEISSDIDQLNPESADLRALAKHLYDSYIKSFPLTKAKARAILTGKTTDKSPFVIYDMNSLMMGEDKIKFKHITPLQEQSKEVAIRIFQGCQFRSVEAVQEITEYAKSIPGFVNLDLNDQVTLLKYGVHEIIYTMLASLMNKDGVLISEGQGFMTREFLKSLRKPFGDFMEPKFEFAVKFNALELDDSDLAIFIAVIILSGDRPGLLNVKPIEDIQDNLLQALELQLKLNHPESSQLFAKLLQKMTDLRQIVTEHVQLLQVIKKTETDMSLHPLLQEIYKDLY
Chain of Retinoic acid receptor alpha (Homo sapiens) (P10276 whole entry, looked up, the tested form may be a part): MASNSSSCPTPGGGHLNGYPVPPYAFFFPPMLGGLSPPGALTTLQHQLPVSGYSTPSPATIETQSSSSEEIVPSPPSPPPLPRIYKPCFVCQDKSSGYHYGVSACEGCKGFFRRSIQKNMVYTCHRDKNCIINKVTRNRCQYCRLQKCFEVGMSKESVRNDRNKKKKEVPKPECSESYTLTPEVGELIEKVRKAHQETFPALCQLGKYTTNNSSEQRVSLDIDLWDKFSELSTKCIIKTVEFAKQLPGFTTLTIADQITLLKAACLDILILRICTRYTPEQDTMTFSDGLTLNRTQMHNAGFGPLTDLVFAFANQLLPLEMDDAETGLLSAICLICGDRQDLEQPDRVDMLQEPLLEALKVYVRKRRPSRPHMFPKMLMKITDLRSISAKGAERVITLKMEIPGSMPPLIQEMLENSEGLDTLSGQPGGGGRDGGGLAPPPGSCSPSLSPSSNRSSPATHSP
Chain of Nuclear receptor subfamily 1 group I member 2 (Homo sapiens) (O75469 whole entry, looked up, the tested form may be a part): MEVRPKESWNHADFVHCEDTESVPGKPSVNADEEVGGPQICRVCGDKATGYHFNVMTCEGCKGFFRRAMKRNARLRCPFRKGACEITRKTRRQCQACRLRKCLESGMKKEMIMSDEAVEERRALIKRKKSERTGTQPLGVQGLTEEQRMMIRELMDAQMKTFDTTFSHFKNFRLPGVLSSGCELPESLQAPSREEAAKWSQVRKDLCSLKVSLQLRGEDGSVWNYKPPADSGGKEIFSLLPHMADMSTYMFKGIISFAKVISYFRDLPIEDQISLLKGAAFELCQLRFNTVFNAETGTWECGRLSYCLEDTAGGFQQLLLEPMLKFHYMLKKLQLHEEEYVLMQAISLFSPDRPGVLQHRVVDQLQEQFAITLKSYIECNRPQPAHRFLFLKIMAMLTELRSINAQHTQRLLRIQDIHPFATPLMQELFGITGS
Chain of human RAR-related Orphan Receptor gamma (RORg), RORC (gene 6097) (P51449 whole entry, looked up, the tested form may be a part): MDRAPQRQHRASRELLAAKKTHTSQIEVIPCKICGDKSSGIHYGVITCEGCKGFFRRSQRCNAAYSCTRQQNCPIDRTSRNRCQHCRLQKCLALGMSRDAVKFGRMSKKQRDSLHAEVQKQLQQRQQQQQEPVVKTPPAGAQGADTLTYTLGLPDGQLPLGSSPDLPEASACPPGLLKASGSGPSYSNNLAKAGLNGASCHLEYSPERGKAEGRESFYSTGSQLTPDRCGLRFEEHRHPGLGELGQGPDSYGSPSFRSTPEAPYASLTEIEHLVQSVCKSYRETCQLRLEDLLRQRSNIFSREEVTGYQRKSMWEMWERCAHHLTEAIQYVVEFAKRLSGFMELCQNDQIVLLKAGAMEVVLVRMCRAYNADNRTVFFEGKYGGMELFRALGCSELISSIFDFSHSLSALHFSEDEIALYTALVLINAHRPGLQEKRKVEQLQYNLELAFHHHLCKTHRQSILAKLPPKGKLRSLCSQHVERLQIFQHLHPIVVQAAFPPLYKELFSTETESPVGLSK

For COc1cc(C=O)ccc1OC(=O)C(C)C, the outcome [1] was “inactive”, the outcome [2] was “inactive” and the outcome [3] was “inactive”. The outcome [4] was “inactive” and the outcome [5] was “inactive”.

For CC(=O)C(C)=O, the outcome [6] was “inactive” and the outcome [4] was “inactive”.

With O=[N+]([O-])c1cc(C(F)(F)F)ccc1Cl the outcome [1] was “inactive”, the outcome [2] was “inactive” and the outcome [3] was “inactive”. For the same compound, the outcome [4] was “inactive”.

In the case of O=C(O)c1cn(-c2ccc(F)cc2)c2cc(N3CCNCC3)c(F)cc2c1=O, the outcome [1] is reported as “inactive” and the outcome [2] is reported as “inactive”.

In the case of Cc1cc(C2(c3cc(C)c(O)cc3C)OS(=O)(=O)c3ccccc32)c(C)cc1O, the outcome [1] is reported as “inactive”, the outcome [2] is reported as “inactive” and the outcome [3] is reported as “inactive”. For the same compound, the AC50 [4] was 32.7 µM (active).

For CC1=CC(=O)NS(=O)(=O)O1, the outcome [6] was “inactive” and the outcome [7] was “inactive”.

With O=Cc1ccc(F)cc1 the outcome [6] was “inactive”, the outcome [3] was “inactive” and the outcome [4] was “inactive”. For the same compound, the outcome [5] was “inactive” and the outcome [7] was “inactive”.

For CN(C)C(=N)N=C(N)N, the outcome [6] was “inactive”, the outcome [4] was “inactive” and the outcome [8] was “inactive”.

For CC(=O)Nc1ccccc1O, the outcome [1] was “inactive”, the outcome [2] was “inactive” and the outcome [3] was “inactive”. For the same compound, the outcome [4] was “inactive” and the outcome [7] was “inactive”.

In the case of COc1cccc(OC)c1, the outcome [6] is reported as “inactive”, the outcome [3] is reported as “inactive” and the outcome [7] is reported as “inactive”.

For CC1(C)[C@H](C(=O)OCc2cccc(Oc3ccccc3)c2)[C@@H]1C=C(Cl)Cl, the outcome [6] was “inactive” and the outcome [4] was “inactive”.

In the case of CC(C)OP(=O)(CP(=O)(OC(C)C)OC(C)C)OC(C)C, the outcome [6] is reported as “inactive”, the outcome [3] is reported as “inactive” and the AC50 [4] is reported as 3.27 µM (active). For the same compound, the outcome [7] was “inactive”.

For CCCC1CCC(=O)O1 (centres undefined), the outcome [6] was “inactive”, the outcome [4] was “inactive” and the outcome [5] was “inactive”.

For CN(CCOc1ccc(CC2SC(=O)NC2=O)cc1)c1ccccn1 (centres undefined), the outcome [1] was “inactive”, the AC50 [2] was 7.9 µM (active) and the AC50 [4] was 5.11 µM (active).

In the case of CC(C)C(C)(C)C(C)(C)C(C)(C)S, the outcome [6] is reported as “inactive”, the AC50 [3] is reported as 100 µM (active) and the AC50 [4] is reported as 4.47 µM (active). For the same compound, the outcome [7] was “inactive”.

With FC1(F)C(F)(F)C(F)(F)C2(F)C(F)(C1(F)F)C(F)(F)C(F)(F)C1(F)C(F)(F)C(F)(F)C(F)(F)C(F)(F)C12F (centres undefined) the outcome [6] was “inactive” and the outcome [4] was “inactive”.

With OCCN1CCNCC1 the outcome [6] was “inactive” and the outcome [5] was “inactive”.

In the case of CC(=O)Nc1ccc(C)cc1C, the outcome [6] is reported as “inactive”, the outcome [4] is reported as “inactive” and the outcome [5] is reported as “inactive”.

With O=P(c1ccccc1)(c1ccccc1)c1ccccc1 the outcome [1] was “inactive”, the outcome [2] was “inactive” and the outcome [3] was “inactive”. For the same compound, the AC50 [4] was 0.325 µM (active).

In the case of CC(=O)C(=O)O, the outcome [6] is reported as “inactive”, the outcome [4] is reported as “inactive” and the outcome [5] is reported as “inactive”.

For CC(C)Oc1ccccc1O, the outcome [1] was “inactive”, the outcome [2] was “inactive” and the outcome [3] was “inactive”. For the same compound, the AC50 [4] was 27.4 µM (active) and the outcome [5] was “inactive”.

In the case of Clc1nc(C(Cl)(Cl)Cl)c(Cl)c(Cl)c1Cl, the outcome [6] is reported as “inactive”, the AC50 [3] is reported as 1.45 µM (active) and the AC50 [4] is reported as 21.2 µM (active). The outcome [5] was “inactive” and the outcome [7] was “inactive”.

With CC(CC(C)(C)C)CC(C)(C)CC(C)(C)C (centres undefined) the outcome [6] was “inactive”, the outcome [3] was “inactive” and the outcome [5] was “inactive”. The outcome [7] was “inactive”.

For CCC(C)(O)CCC=C(C)C (centres undefined), the outcome [6] was “inactive”, the outcome [4] was “inactive” and the outcome [5] was “inactive”.

In the case of CC1(C)[C@H]2CC[C@]1(C)[C@H](O)C2, the outcome [6] is reported as “inactive”, the outcome [4] is reported as “inactive” and the outcome [5] is reported as “inactive”.

For CCCCC(CC)COCCC#N (centres undefined), the outcome [1] was “inactive”, the AC50 [2] was 20 µM (active) and the outcome [3] was “inactive”. For the same compound, the outcome [4] was “inactive” and the outcome [7] was “inactive”.

In the case of O=C(O)c1ccc([N+](=O)[O-])cc1, the outcome [1] is reported as “inactive” and the outcome [2] is reported as “inactive”.

With CC1(CO)CN(c2ccccc2)NC1=O (centres undefined) the outcome [6] was “inactive”, the outcome [3] was “inactive” and the outcome [4] was “inactive”. The outcome [7] was “inactive”.

In the case of CC(=O)/C=C/C1=C(C)CCCC1(C)C, the outcome [1] is reported as “inactive”, the outcome [2] is reported as “inactive” and the AC50 [3] is reported as 21.1 µM (active). The AC50 [4] was 2.3 µM (active).

In the case of CC(=O)O[C@]1(C(C)=O)CC[C@H]2[C@@H]3C[C@H](C)C4=CC(=O)CC[C@]4(C)[C@H]3CC[C@@]21C, the outcome [1] is reported as “inactive”, the outcome [2] is reported as “inactive” and the AC50 [3] is reported as 21.9 µM (active). For the same compound, the outcome [4] was “inactive”.

With COc1ccnc(CS(=O)c2nc3cc(OC(F)F)ccc3[nH]2)c1OC (centres undefined) the outcome [6] was “inactive”, the outcome [3] was “inactive” and the outcome [4] was “inactive”. For the same compound, the outcome [5] was “inactive” and the outcome [7] was “inactive”.

With CNC[C@H](O)c1cccc(O)c1 the outcome [1] was “inactive”, the outcome [2] was “inactive” and the outcome [4] was “inactive”. The outcome [8] was “inactive” and the outcome [5] was “inactive”.

For CC(=O)OCCOC(C)=O, the outcome [5] was “inactive”.

With CCCCNC(=O)NS(=O)(=O)c1ccc(N)cc1 the outcome [9] was “inactive” and the outcome [8] was “inactive”.

With COC(C)CCO (centres undefined) the outcome [9] was “inactive”, the outcome [3] was “inactive” and the outcome [4] was “inactive”. For the same compound, the outcome [8] was “inactive” and the outcome [7] was “inactive”.

For CC(C)(N)CO, the outcome [4] was “inactive”.

With CCCCC[Si](OCC)(OCC)OCC the outcome [9] was “inactive”, the outcome [3] was “inactive” and the AC50 [4] was 7.48 µM (active). For the same compound, the outcome [8] was “inactive” and the outcome [7] was “inactive”.

In the case of CCOC(=S)SSC(=S)OCC, the outcome [3] is reported as “inactive”.

In the case of O=C(O)c1ccc(C(=O)O)cc1, the outcome [4] is reported as “inactive” and the outcome [7] is reported as “inactive”.

For CC(C)C1CCC(O)CC1 (centres undefined), the outcome [3] was “inactive” and the outcome [4] was “inactive”.

In the case of O=c1[nH]c(=O)n([C@H]2CCCO2)cc1F, the outcome [3] is reported as “inactive”.

In the case of CCCCN, the outcome [3] is reported as “inactive” and the outcome [5] is reported as “inactive”.

In the case of NCCOCCO, the outcome [4] is reported as “inactive”, the outcome [5] is reported as “inactive” and the outcome [7] is reported as “inactive”.

For N#Cc1nc(Cl)c(Cl)c(Cl)c1Cl, the AC50 [3] was 0.206 µM (active), the outcome [5] was “inactive” and the AC50 [7] was 2.56 µM (active).

For O=[N+]([O-])c1ccc(C=Cc2ccc([N+](=O)[O-])cc2S(=O)(=O)O)c(S(=O)(=O)O)c1, the outcome [3] was “inactive” and the outcome [5] was “inactive”.
